Rows were chosen to be rich in hits. Some 17% of all compounds tested hit in one or more screens of this group.
HT1080 IDH1KD tx: toxicity to HT-1080 IDH1 knockdown cells (counter line); HT-1080 IDH1 knockdown viability, ATP luminescence, 48 h; 360,000 compounds, 2% hits; Potency, µM (titrated, usually from 46.1 µM), most hits filed as cytotoxic
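After a 2 h attachment period, IDH1KD HT-1080 cells took pin-transferred compound for 48 h at 37 °C; ATP-based luminescence after 10 min room-temperature reagent incubation reported viability.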
HT1080-NT tox: kills 2HG-producing HT-1080-NT fibrosarcoma cells; 360,000 compounds, 1.6% hits; Potency, µM (titrated, usually from 46.1 µM), hits mostly cytotoxic; HT-1080-NT fibrosarcoma viability, CellTiter-Glo ATP luminescence, 48 h;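 note: NT is the 2HG producing partner of a matched IDH1 knockdown line; nearly all actives have a fitted effect of over 55% in size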
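Viability by CellTiter-Glo luminescence after 48 h compound exposure at 37C of HT-1080-NT cells (750/well, RPMI, 5% FBS). % activity scaled between DMSO wells and medium-only wells, then curve-fitted and categorized by curve class.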
TDP1 cell noCPT: qHTS for Inhibitors of human tyrosyl-DNA phosphodiesterase 1 (TDP1): qHTS in cells in absence of CPT; DT40 Tdp1-/- hTDP1 cells, no CPT, ATP luminescence, 48 h; Potency, µM (highest dose often 46.2 µM), usual class: inhibitors; 420,000 compounds, 15% hits; note: nearly all actives have a fitted effect of over 55% in size
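Seeded 400 DT40-hTDP1 cells/well (vehicle DMSO, no 20 nM CPT); pinned compounds; ≥48 hr at 37 °C; CellTiter-Glo luminescence as viability measure.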
TDP1 cell CPT: DT40-hTDP1 cell growth loss with CPT; chicken DT40 Tdp1-/-;hTDP1 cells + 20 nM CPT, ATP luminescence, 48 h; Potency, µM (series often up to 46.2 µM), usual class: inhibitors; 420,000 compounds, 12% hits; AID 686979; note: nearly all actives have a fitted effect of over 55% in size
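Cell growth measured by CellTiter-Glo luminescence after a minimum 48 h, 37 C compound exposure with 20 nM CPT in Tdp1-knockout DT40 cells stably expressing hTDP1, seeded 400/well; qHTS titration format.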
TGFb inhibitor: TGF-b pathway inhibition; HepG2 CAGA-GFP TGF-b/SMAD3 reporter, GFP fluorescence, 18 h; TGF-beta stimulated, 500 pg/mL final; Potency, µM (series often up to 46.1 µM), usual class: inhibitors; 410,000 compounds, 1.2% hits; note: nearly all actives have a fitted effect of over 65% in size
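Inhibition of TGF-beta-driven CAGA-GFP reporter expression in HEPG2 cells is measured by cellular GFP fluorescence after 18 h stimulation with 500 pg/mL recombinant TGF-beta in 1% FBS medium at 37 degrees C.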
HepG2 tox: counter-screen for TGF-b inhibitors: cytotoxicity in HepG2 cells; Potency, µM (highest dose often 46.1 µM), actives largely listed as cytotoxic; 410,000 compounds, 0.76% hits; HepG2 CAGA-GFP viability, ATP luminescence, 18 h
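HepG2 CAGA-GFP cells (1000/well, DMEM with 1% FBS) received compound, then TGF-beta at 500 pg/mL final, and were incubated 18 hours at 37 degrees C. Viability was read by CellTiter-Glo luminescence. Media-only wells were set as complete cell-killing and DMSO as no toxicity.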
Of the large screens only hits and unclear results are named; the others gave an inactive call; ! = repeats disagree. Calls come from the whole dose curve; as a rule, active = well fitted curve in the direction sought with a large enough effect; inconclusive = small, poorly fitted or top-dose-only effect, or another doubt; inactive = no such curve, though single readings can be large; an effect the other way counts as inactive or inconclusive.

COC(=O)[C@H]1C[C@H](OC(=O)NCc2ccco2)[C@@]2(O)CN(S(=O)(=O)c3ccc(C)cc3)CC2[C@H]1C(=O)OC (stereo partly drawn)	TDP1 cell noCPT inconclusive, TDP1 cell CPT inconclusive
CC(C)Sc1nnc(NC(=O)c2ccc3c(c2)OCO3)s1	HT1080 IDH1KD tx inconclusive
Cc1cc(C)c2nc(Nc3nc(CSc4nc5ccccc5[nH]4)cc(=O)[nH]3)nc(C)c2c1	TDP1 cell noCPT inconclusive
[O-][N+](=Cc1c(Cl)cccc1Cl)CC1(O)CCCCC1	none
O=C(NCCC1=CCCCC1)C(=O)NCC(c1ccco1)N1CCN(c2ccccc2)CC1 (stereo not drawn)	TDP1 cell noCPT 9.2µM, TDP1 cell CPT 12µM
Cc1ccc(S(=O)(=O)c2[nH]c(-c3ccccc3)nc2SCC(N)=O)cc1	none (no result: HT1080 IDH1KD tx, HT1080-NT tox)
Cc1ccc(N(Cc2cc3cc(C)ccc3[nH]c2=O)S(=O)(=O)c2ccccc2)cc1	TDP1 cell noCPT 15µM, TDP1 cell CPT 23µM
CCn1c(CSCc2ccc(Cl)cc2)n[nH]c1=S	TDP1 cell noCPT 8.2µM, TDP1 cell CPT inconclusive
Cc1noc(C)c1-c1ccc(C(=O)NCCC(F)(F)F)c2occc12	TDP1 cell noCPT inconclusive, TDP1 cell CPT 15µM
CC1(C)Cc2c(ccc3ccccc23)/C(=C/C(=O)N2CCCCC2)N1	HT1080 IDH1KD tx inconclusive, HT1080-NT tox inconclusive, TDP1 cell noCPT 14.6µM, TDP1 cell CPT 16.4µM, TGFb inhibitor inconclusive
O=C(NCC(c1cccnc1)N1CCN(c2ccccc2F)CC1)c1ccc(F)cc1 (stereo not drawn)	TDP1 cell noCPT 21µM, TDP1 cell CPT 15µM, TGFb inhibitor inconclusive (no result: HT1080 IDH1KD tx, HT1080-NT tox)
COc1cc(OC)cc(C(=O)NCCC(c2ccccc2)c2ccccc2)c1	TDP1 cell noCPT inconclusive, TDP1 cell CPT inconclusive
CCCCn1c(N)c(N(CCOC)C(=O)c2cccc(S(=O)(=O)N(C)c3ccc(C)cc3)c2)c(=O)[nH]c1=O	none
O=C(N/N=C/c1ccc(F)cc1)c1c(O)c2ccccc2[nH]c1=O	TDP1 cell noCPT 5.2µM, TDP1 cell CPT 4.6µM
Cc1ccc(CNC(=O)c2ccc3c(c2)N(Cc2ccccc2Cl)C(=O)CS3)cc1	TDP1 cell noCPT inconclusive, TDP1 cell CPT inconclusive (no result: HT1080 IDH1KD tx, HT1080-NT tox)
CC1(C)C=C2C(=NN(c3ccccc3)C(N)=C2C#N)CO1	TDP1 cell noCPT inconclusive, TDP1 cell CPT 13µM
Cc1cc(Nc2cccc(C(F)(F)F)c2)nc2ccc(NC(=O)c3cccc(Cl)c3)cc12	TDP1 cell noCPT 6.5µM, TDP1 cell CPT 13µM, TGFb inhibitor inconclusive, HepG2 tox 13µM (no result: HT1080 IDH1KD tx, HT1080-NT tox)
Cc1cc(C(=O)COC(=O)Cc2n[nH]c(=O)c3ccccc23)c(C)n1-c1cccc(C(F)(F)F)c1	TDP1 cell noCPT 16µM, TDP1 cell CPT inconclusive, TGFb inhibitor inconclusive
Cc1ccc(NC2CCCN(C(=O)c3cc4ncccn4n3)C2)cc1C (stereo not drawn)	none
Fc1ccc(NC(=S)NN=C2CCCCCC2)cc1	HT1080 IDH1KD tx 10µM, HT1080-NT tox 8.91µM, TDP1 cell noCPT inconclusive, TDP1 cell CPT inconclusive, TGFb inhibitor inconclusive
CC(C)Nc1nc(NC(C)C)nc(OCCOC(=O)Nc2ccccc2)n1	HT1080 IDH1KD tx inconclusive, TDP1 cell noCPT inconclusive
COc1ccc(-c2nc3c(c(=O)n(C)c(=O)n3C)n2CC2CC(c3ccccc3)=NO2)cc1OC (stereo not drawn)	TDP1 cell noCPT 1.5µM, TDP1 cell CPT 10µM
COc1ccccc1Cc1c(-c2ccc(Cl)cc2)nc2c(Cl)cc(C(F)(F)F)cn12	none (no result: TGFb inhibitor, HepG2 tox)
COc1ccccc1N1CCN(C(CNC(=O)C(=O)NCCN(C)C)c2cccnc2)CC1 (stereo not drawn)	none (no result: HT1080 IDH1KD tx, HT1080-NT tox)
COc1ccc(C(=O)O)cc1S(=O)(=O)Nc1ccccc1Cc1ccccc1	none

Screening results as filed in PubChem.
